From PubChem BioAssay AID652058 (Broad Institute, 2013)
Screen size: about 1,200 compounds; about 870 (72%) were called active. Not shown: some 3% with an inconclusive outcome.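 How the source made its calls: active means every test run fits a falling curve whose half-maximal concentration is at most twice the top valid dose; inconclusive means runs disagree, or flat 30 to 70% inhibition, or poor fit; inactive means every run inactive: flat, rising or weaker potency.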 The set was probably picked from earlier hits. Not all results are given here. Potency and affinity values are given separately.

Assay: blockers of HIV-1 ZM109 envelope-driven cell-cell fusion – HeLa effector, CEM target cells, luciferase, cherry-pick, dose response (AID 652058)
Conditions: HeLa Env/CEM cell fusion, 16-24 h; series mostly up to 35 µM

Activity change, negative = inhibition, inactive:
CCCn1c(=S)[nH]c2cc(C(=O)N3CCCC(C(=O)OCC)C3)ccc2c1=O (stereo unspecified)
CN(C(=O)c1cccc(NC(=O)Cc2cccc(NC(=O)C3CCCN(C(=O)C4CCC4)C3)c2)c1)C1CCC1 (stereo unspecified)
COc1ccc(S(=O)(=O)N2CCCCC2)cc1NC(=O)CN(Cc1ccco1)Cc1ccco1
O=C(COC(=O)c1ncc(Cl)c(Cl)c1Cl)NCc1cccs1
CCc1cc2c(NCc3ccco3)ncnc2s1
COc1ccc(-c2cc(=O)oc3c(C)c(O)ccc23)cc1
COc1cccc(S(=O)(=O)N(C)C[C@H]2Oc3cc(C#CCC(C)C)ccc3S(=O)(=O)N([C@H](C)CO)C[C@H]2C)c1
COc1cccc(S(=O)(=O)N(C)C[C@@H]2Oc3cc(C#CCC(C)C)ccc3S(=O)(=O)N([C@H](C)CO)C[C@@H]2C)c1
COc1ccc(OC)c(-c2cc(C(=O)Nc3c(C)nn(Cc4ccc(Cl)cc4)c3C)no2)c1
CC(Cl)=CCn1c(NCCc2ccccc2)nc2c1c(=O)n(C)c(=O)n2C
C[C@@H]1CN([C@@H](C)CO)C(=O)c2cc(NC(=O)c3ccncc3)ccc2O[C@@H]1CN(C)Cc1ccncc1
C[C@@H]1CN([C@@H](C)CO)C(=O)c2cc(NC(=O)c3ccncc3)ccc2O[C@H]1CN(C)Cc1ccncc1
CCCCNC(=O)C[C@H]1C[C@@]2(C(=O)OC)C(=C[C@H](C(C)(C)C)O[C@@H]2C)N(Cc2ccc3c(c2)OCO3)C1=O
COCCn1c(=S)[nH]c2cc(C(=O)N3CCN(Cc4ccc5c(c4)OCO5)CC3)ccc2c1=O
CC(C)OCCCn1c(=S)[nH]c2ccc(N3CCOCC3)cc2c1=O
O=S(=O)(c1ccccc1Cl)N1CCCC1c1nc(-c2ccc(Cl)cc2)no1 (stereo unspecified)
O=C(C[C@@H]1C=C[C@@H](NC(=O)Nc2ccc3c(c2)OCO3)[C@H](CO)O1)NCc1ccc(F)cc1
CCS(=O)(=O)N[C@H]1CC[C@@H](CC(=O)NCc2ccc(Cl)cc2)O[C@@H]1CO
Nc1c(S(=O)(=O)c2ccccc2)cnc2c(-c3ccc(F)cc3)cnn12
COc1ccc(OC)c(NC(=O)COc2ccc3c(c2)CCC3)c1
COc1ccc(S(=O)(=O)NNC(=O)C2Cc3c(ccc4ccccc34)O2)cc1 (stereo unspecified)
COc1ccc(CCNC(=O)COC(=O)c2cccn2C)cc1
COc1ccc(CCCC(=O)NCCc2ccccc2)c(C)c1
Cc1[nH]nc2c1C1(C(=O)N(Cc3ccc(Cl)cc3)c3ccccc31)C(C#N)=C(N)O2 (stereo unspecified)
Cc1ccccc1OCCCCn1cnc2ccccc21
Cc1ccc(C(=O)NCc2ccccn2)cc1S(=O)(=O)N1CCCCC1
O=C(Nc1ccncc1)c1ccc(Cl)c(S(=O)(=O)N2CCc3ccccc32)c1
COc1cccc(/C=N/NC(=O)CC2C(=O)NN=C2C)c1O (stereo unspecified)
CN(C)CC(=O)Nc1ccc2c(c1)[C@H]1C[C@H](CC(=O)NCc3cccc(F)c3)O[C@@H](CO)[C@H]1O2
O=C(C[C@@H]1CC[C@@H](NC(=O)c2ccncc2)[C@H](CO)O1)NCCc1ccncc1
CCCCn1c(CN(C)Cc2ccccc2)nc2c1c(=O)n(C)c(=O)n2C
CC(C)n1c(NCCc2ccccc2)nc2c1c(=O)n(C)c(=O)n2C
CC1CN(S(=O)(=O)c2cc(C(=O)NCCC3=CCCCC3)ccc2Cl)CC(C)O1 (stereo unspecified)
Cc1cc(C)c(CN2CCN(C(=O)Cn3ccc(NC(=O)OCc4ccccc4)nc3=O)CC2)c(C)c1
CC(c1nc2ccccc2c(=O)[nH]1)N(C)CCOc1ccc(Cl)cc1 (stereo unspecified)
CNC[C@@H]1Oc2ccc(NS(C)(=O)=O)cc2CC(=O)N([C@H](C)CO)C[C@H]1C
COCC(=O)N(C)C[C@H]1Oc2ncc(Br)cc2C(=O)N([C@H](C)CO)C[C@H]1C
C[C@H]1CN([C@@H](C)CO)C(=O)c2cccc(NC(=O)Nc3ccc(C(F)(F)F)cc3)c2O[C@H]1CN(C)S(=O)(=O)c1ccccc1
O=C(c1cc(COc2cccc(C(F)(F)F)c2)on1)N1CCC(c2ccncc2)CC1
Clc1ccc(-c2noc(CSc3nnc(-c4ccncc4)n3-c3ccccc3)n2)cc1
CC1=C(C(=O)OCc2ccc3c(c2)OCO3)C(c2ccc(F)cc2)NC(=O)N1 (stereo unspecified)
Cc1nn(C)c(Cl)c1NC(=O)OCc1ccc(Cl)cc1Cl
CCNC(=O)Nc1ccc2c(c1)C(=O)N(C)[C@@H]1CC[C@@H](CC(=O)NCC3CCCCC3)O[C@@H]1CO2
CCNC(=O)C[C@H]1CC[C@@H]2[C@@H](COc3ccc(NC(=O)Cc4cccs4)cc3C(=O)N2C)O1
Cc1nn(C)cc1NC(=O)C[C@H]1CC[C@@H]2[C@@H](COc3ccc(NC(=O)C4CCC4)cc3C(=O)N2C)O1
CCNC(=O)C[C@@H]1CC[C@@H]2[C@@H](COc3ccc(NC(=O)Cc4cccs4)cc3C(=O)N2C)O1
CN(C)CCCNC(=O)[C@H]1[C@H](CO)[C@H]2Cn3c(ccc(C4=CCCC4)c3=O)[C@H]2N1CCC(F)(F)F
CNC[C@H]1Oc2c(NC(=O)Nc3ccc4c(c3)OCO4)cccc2C(=O)N([C@H](C)CO)C[C@@H]1C
C[C@H](CO)N1C[C@H](C)[C@H](CN(C)Cc2ccccc2)Oc2c(NC(=O)Nc3ccc4c(c3)OCO4)cccc2C1=O
C#CCn1c(=O)c2c(ncn2C)n(C)c1=O
COc1cccc(CNC(=O)C[C@@H]2C=C[C@H](NC(=O)C3CCC3)[C@H](CO)O2)c1
Cc1ccc(-c2ccc3c(c2)O[C@H](CN(C)Cc2cccnc2)[C@@H](C)CN([C@H](C)CO)S3(=O)=O)cc1
Cc1ccc(-c2ccc3c(c2)O[C@@H](CN(C)Cc2cccnc2)[C@H](C)CN([C@H](C)CO)S3(=O)=O)cc1
Cc1cc(C)c(CN2CCN(C(=O)Cn3cnc4c(NCc5ccccc5)ncnc43)CC2)c(C)c1
N#Cc1ccc(CN2CCN(C(=O)CNC(=O)Cc3cccc4ccccc34)CC2)cc1
CSc1ncccc1C(=O)OCC(=O)Nc1ccc(C)c(S(=O)(=O)N2CCOCC2)c1
O=C(OCCOc1cccc(Cl)c1)c1cc(S(=O)(=O)N2CCCCC2)ccc1N1CCOCC1
Nc1ccc(S(=O)(=O)c2ccc(N3CCOCC3)c(N)c2)cc1
C[C@H]1NC(=O)[C@@]2(C)[C@H](c3ccccc3)[C@H]3COc4ccccc4[C@@H]3N2C1=O
COc1cc2c(cc1OC)C(=O)N1[C@H]3c4cc(Cl)ccc4OC[C@@H]3[C@H](c3ccccc3)[C@]1(C)C(=O)N2
COc1ccc(-c2nn(C)c(=O)c3ccccc23)cc1NC(=O)COc1ccccc1
COc1ccc(OCC(=O)Nc2cc(-c3nn(C)c(=O)c4ccccc34)ccc2OC)cc1
Cc1ccc(-c2ccc3c(c2)O[C@@H](CN(C)C(=O)C2CCCCC2)[C@H](C)CN([C@H](C)CO)S3(=O)=O)cc1
Cc1ccc(-c2ccc3c(c2)O[C@H](CN(C)Cc2ccncc2)[C@@H](C)CN([C@@H](C)CO)S3(=O)=O)cc1
C[C@H](CO)N1C[C@H](C)[C@H](CN(C)Cc2ccccc2F)Oc2cc(C3=CCCC3)ccc2S1(=O)=O
Cc1ccc(-c2ccc3c(c2)O[C@@H](CN(C)Cc2ccncc2)[C@H](C)CN([C@H](C)CO)S3(=O)=O)cc1
O=C(c1cccc(S(=O)(=O)N2CCN(c3ccccc3)CC2)c1)N1CCCC(C(F)(F)F)C1 (stereo unspecified)
Cc1ccccc1S(=O)(=O)NC(=O)C1(C)CCN1C(=O)CCc1ccc(Cl)cc1Cl (stereo unspecified)
N#Cc1ccc(CSc2nnc(COc3ccccc3)n2-c2ccccc2)cc1
COC(=O)[C@@]1(Cc2ccc(F)cc2)[C@H]2c3cc(C(=O)N(C)C)n(CCO)c3C[C@H]2CN1C(=O)c1ccccc1
CC(NC(=O)c1ccccc1NC(=O)CN1CCc2ccccc2C1)c1ccccc1 (stereo unspecified)
Cc1ccc(-n2nnnc2SCn2nnc3ccccc3c2=O)c(C)c1
Cc1cccc(N2CCN(C(=O)CCCSc3nc4ccccc4[nH]3)CC2)c1C
O=C(NCc1cccnc1)c1c[nH]c2cc3c(cc2c1=O)OCCO3
N#C[C@H]1[C@@H](c2ccccc2/C=C/c2ccccc2)[C@@H](CO)N1S(=O)(=O)c1cccc(F)c1
Cc1ccc(CSCCNC(=O)c2ccc(Cl)c(S(=O)(=O)N3CCOCC3)c2)cc1
Cc1nc2sc(C(c3ccco3)N3CCC(Cc4ccccc4)CC3)c(O)n2n1 (stereo unspecified)
C[C@H]1CN([C@@H](C)CO)C(=O)Cc2cc(N(C)C)ccc2O[C@H]1CN(C)CC1CC1
COCCCNC(=O)c1sc2ncnc(N3CCc4ccccc4C3)c2c1C
CC(C)(C)OC(=O)N1CCc2onc(-c3ccc(Br)cc3)c2C1=O
COc1ccc(Nc2ncc(C(=O)N3CCN(c4ccc(F)cc4)CC3)c3ccccc23)cc1
c1coc(CNc2c3c(nc4ccccc24)CCC3)c1
Cc1ccc(NS(=O)(=O)c2cc(C(=O)N(C)C3CCN(C)CC3)ccc2Cl)cc1Cl
Cc1cc(Cl)c(S(=O)(=O)N2CCCC2)cc1OCC(=O)NC1CCCCC1
C=CCOc1c(Br)cc(CNc2ccc(NC(=O)C(C)C)c(OC)c2)cc1OC
Cc1noc(C)c1NC(=O)N(C)C[C@H]1OCCCC[C@H](C)Oc2ccc(NC(=O)c3ccccc3)cc2C(=O)N([C@H](C)CO)C[C@@H]1C
